# From the supplement of paper PMC6555819
# How the values were obtained:
# Experiment in all cases: PBM binding z-score (relative to random genomic background probes); higher = stronger binding; sequences stand for … in GC…GCGATTGACAGCGTAGAATGAAGG
# [1] = test system: FXR:RXRa (NR concentration 270 nM, RXRa partner concentration 90 nM)
# Summary of the method: (§1)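 Scanned fluorescence from custom Agilent 4×180K protein-binding microarrays was regression-normalized. Binding z-scores use random background probes as reference. Ligand-free nuclear receptor dimers were incubated on the arrays for 1 h and detected with antibodies against each partner (one per run).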
# [2] = test system: LXRa:RXRa (NR concentration 270 nM, RXRa partner concentration 90 nM)
# Summary of the method: as §1
# [3] = test system: LXRa homodimer (NR concentration 270 nM)
# Summary of the method: as §1
# [4] = test system: LXRb:RXRa (NR concentration 270 nM, RXRa partner concentration 90 nM)
# Summary of the method: as §1
# [5] = test system: PPARa:RXRa (NR concentration 270 nM, RXRa partner concentration 90 nM)
# Summary of the method: as §1
# [6] = test system: PPARg:RXRa 270nM:90nM, anti-RXR (NR concentration 270 nM, RXRa partner concentration 90 nM)
# Summary of the method: as §1
# [7] = test system: PPARg:RXRa 30nM:10nM, anti-RXR (NR concentration 30 nM, RXRa partner concentration 10 nM)
# Summary of the method: as §1
# [8] = test system: PPARg:RXRa 90nM:30nM, anti-RXR (NR concentration 90 nM, RXRa partner concentration 30 nM)
# Summary of the method: as §1
# [9] = test system: PPARg:RXRa DBDmut IVT, anti-RXR (DBD mutation: RXRa K156A/R161A, NR concentration 270 nM, RXRa partner concentration 90 nM)
# Summary of the method: as §1
# [10] = test system: PPARg:RXRa IVT, anti-PPARg (NR concentration 270 nM, RXRa partner concentration 90 nM)
# Summary of the method: as §1
# [11] = test system: PPARg homodimer (NR concentration 180 nM)
# Summary of the method: as §1
# [12] = test system: PXR:RXRa (NR concentration 270 nM, RXRa partner concentration 90 nM)
# Summary of the method: as §1
# [13] = test system: PXR homodimer (NR concentration 270 nM)
# Summary of the method: as §1
# [14] = test system: RARa:RXR (NR concentration 270 nM, RXRa partner concentration 90 nM)
# Summary of the method: as §1
# [15] = test system: RARa homodimer (NR concentration 270 nM)
# Summary of the method: as §1
# [16] = test system: RARb:RXRa (NR concentration 270 nM, RXRa partner concentration 90 nM)
# Summary of the method: as §1
# [17] = test system: LXRb homodimer (NR concentration 270 nM)
# Summary of the method: as §1
# [18] = test system: PPARg:RXRa (NR concentration 180 nM, RXRa partner concentration 90 nM)
# Summary of the method: as §1
# [19] = test system: PPARg DBDmut:RXRa IVT, anti-PPARg (DBD mutation: PPARg1 K132A/R137A, NR concentration 270 nM, RXRa partner concentration 90 nM)
# Summary of the method: as §1
# [20] = test system: PPARg DBDmut IVT, anti-PPARg (DBD mutation: PPARg1 K132A/R137A, NR concentration 270 nM)
# Summary of the method: as §1
Sequence,PBM binding z-score [1],PBM binding z-score [2],PBM binding z-score [3],PBM binding z-score [4],PBM binding z-score [5],PBM binding z-score [6],PBM binding z-score [7],PBM binding z-score [8],PBM binding z-score [9],PBM binding z-score [10],PBM binding z-score [11],PBM binding z-score [12],PBM binding z-score [13],PBM binding z-score [14],PBM binding z-score [15],PBM binding z-score [16],PBM binding z-score [17],PBM binding z-score [18],PBM binding z-score [19],PBM binding z-score [20]
TCGAGTAGCTTACGGGGGCATTCAGGGATGAAGA,1.64,1.5,0.141,3.47,2.12,2.1,2.18,2.37,1.25,2.26,0.346,2.21,1.09,1.47,-0.926,0.94,,,,
CCTACAGGGCCAAGGTCATTGATCAGTCAAAGCA,3.24,3.38,0.911,,3.78,3.94,1.45,3.32,0.158,1.47,1.8,3.54,1.53,3.67,0.267,3.47,-0.2,2.72,-0.788,-0.319
CTATGTAGGTTAAGGGGGTCATTGAGTTTGAAAG,5.19,4.98,2.68,6.12,,7.92,5.98,8.13,7.65,7.94,3.37,6.54,12.9,6.15,1.4,3.78,,8.96,,
CTCGAAAGGTCGTGGTCAGGTGAGTATACCAAAC,5.9,4.27,0.0394,,5.02,4.6,1.21,3.34,0.883,2.33,2.21,3.61,0.127,4.47,0.777,4.04,0.247,3.26,-0.0163,0.484
CCTACTGGGCCACGAAAGGTGATTGATTCAGTGA,-0.0481,0.0469,-0.496,,1.75,1.68,0.232,0.958,5.14,5.37,0.352,0.0244,-0.433,0.698,-0.285,0.929,-0.883,2.08,-0.117,-0.709
TAGCCTAGGTCATGCGGGTCAGTATAGTGTCGGC,4.39,3.93,1.06,,4.05,3.43,0.354,2.32,2.38,3.65,1.03,3.67,1.56,3.45,-0.237,4.05,0.0417,2.77,0.284,-0.506
AATACAGGGTGATCGTAGGCCAGAGTACGCACAG,-0.0324,0.162,-0.234,,0.576,0.407,0.131,0.149,0.342,1.51,0.342,0.0587,0.139,0.29,0.275,0.432,-0.0404,1.2,0.927,0.662
CCTAGTTGGTCAGGAAGTCACACACCGGATATGA,0.197,0.331,0.553,,0.239,0.592,0.308,0.322,0.63,0.621,1.03,0.246,0.549,0.014,1.63,0.892,0.257,0.696,-0.0162,0.0813
CACACTAGGTCAAAGGTCAAAGTCGAGCCAACCA,8.41,7.68,6.65,,7.75,11.2,14,14,8.09,8.84,7.33,7.4,2.74,9.26,4.38,5.87,3.73,13.9,5.62,4.09
CAAACTAGGCCAAGGTCAAAGTCGGTTTGTGCCA,4.09,3.76,2.16,,4.79,6.01,3.89,5.74,6.88,6.61,1.87,4.28,1.2,3.97,0.776,4.07,0.128,6.27,0.98,0.266
ATCGAAAGGTCGACGAGGTGAGAATACACCGTTT,5.1,3.9,0.0731,,4.87,3.7,1.25,2.26,0.716,2.39,2.15,3.29,0.612,4.11,0.753,4.1,0.224,3.21,0.449,1.17
ACTAGTTGGTCAGCTGGGGTCACACACAATTCGG,3.81,3.01,0.525,,4.47,3.06,0.707,2.36,1.23,2.46,2.5,5.82,1.23,6.17,0.784,3.33,0.369,2.37,0.596,-0.0449
TCTAGCTGGTCACGGAGGTCACACACGACGGGTA,3.41,3.79,2.37,,3.88,3.83,2.33,3.14,1.56,3.5,3.03,4.91,0.955,5.08,1.08,3.81,0.0556,3.35,0.457,0.217
